Tests used:
Assay in all cases: protein-binding microarray (PBM); PBM: ~300 nM protein, 6 mM HEPES pH 7.8, 80 mM KCl, 0.5 mM EDTA, 0.5 mM EGTA, 6% glycerol, 35 ng/ul poly-dIdC, 1% milk, 1 h, room temperature; Ap Aiptasia and Nv Nematostella (sea anemones) / Co Capsaspora / Aq Amphimedon (sponge) / Dm Drosophila / Hu human; RHD is the Rel homology domain; high values mean tight binding
Details in all cases: dsDNA, one strand shown
[1] = target: T1, GST-Ap-NF-kB RHD (Exaiptasia pallida (Aiptasia), UniProt A0A913YAJ5 2-422)
T1 sequence: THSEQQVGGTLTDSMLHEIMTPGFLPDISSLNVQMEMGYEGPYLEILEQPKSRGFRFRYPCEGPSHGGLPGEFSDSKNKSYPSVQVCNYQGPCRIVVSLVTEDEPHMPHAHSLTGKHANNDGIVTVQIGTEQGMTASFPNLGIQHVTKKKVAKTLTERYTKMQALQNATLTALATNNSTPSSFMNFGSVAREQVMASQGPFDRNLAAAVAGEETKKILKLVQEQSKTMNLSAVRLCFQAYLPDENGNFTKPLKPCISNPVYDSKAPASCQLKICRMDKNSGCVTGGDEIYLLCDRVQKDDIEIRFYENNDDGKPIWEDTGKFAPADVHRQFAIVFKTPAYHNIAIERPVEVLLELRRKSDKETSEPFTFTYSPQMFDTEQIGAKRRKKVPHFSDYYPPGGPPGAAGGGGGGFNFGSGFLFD

[2] = target: T2, GST-Nv-NF-kB (Cys allele) (Nematostella vectensis, UniProt E5G601 2-411)
T2 sequence: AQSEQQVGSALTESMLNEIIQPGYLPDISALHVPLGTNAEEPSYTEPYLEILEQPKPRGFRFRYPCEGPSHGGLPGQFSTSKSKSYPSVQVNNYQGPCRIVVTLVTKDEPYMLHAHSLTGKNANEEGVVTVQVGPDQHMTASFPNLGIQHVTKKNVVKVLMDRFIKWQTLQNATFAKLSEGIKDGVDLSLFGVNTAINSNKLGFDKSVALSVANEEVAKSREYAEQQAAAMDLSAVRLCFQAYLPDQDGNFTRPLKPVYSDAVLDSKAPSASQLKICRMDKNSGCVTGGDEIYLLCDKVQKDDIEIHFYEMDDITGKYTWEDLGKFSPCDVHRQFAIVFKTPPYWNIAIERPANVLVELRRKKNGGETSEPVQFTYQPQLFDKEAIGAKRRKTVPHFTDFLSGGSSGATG

[3] = target: T3, GST-Co-NF-kB (Capsaspora owczarzaki, UniProt F1ARL5 200-546)
T3 sequence: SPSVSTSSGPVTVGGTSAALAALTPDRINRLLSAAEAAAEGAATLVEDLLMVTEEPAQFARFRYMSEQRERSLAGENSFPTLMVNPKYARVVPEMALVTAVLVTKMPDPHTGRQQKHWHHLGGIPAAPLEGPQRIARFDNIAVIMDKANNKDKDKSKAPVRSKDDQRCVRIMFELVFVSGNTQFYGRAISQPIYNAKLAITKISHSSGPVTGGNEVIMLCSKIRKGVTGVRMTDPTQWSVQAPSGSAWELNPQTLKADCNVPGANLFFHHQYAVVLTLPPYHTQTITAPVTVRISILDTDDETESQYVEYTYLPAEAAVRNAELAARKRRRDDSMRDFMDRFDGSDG

[4] = target: T4, GST-Dm-Relish (Drosophila melanogaster, UniProt Q94527 99-473)
T4 sequence: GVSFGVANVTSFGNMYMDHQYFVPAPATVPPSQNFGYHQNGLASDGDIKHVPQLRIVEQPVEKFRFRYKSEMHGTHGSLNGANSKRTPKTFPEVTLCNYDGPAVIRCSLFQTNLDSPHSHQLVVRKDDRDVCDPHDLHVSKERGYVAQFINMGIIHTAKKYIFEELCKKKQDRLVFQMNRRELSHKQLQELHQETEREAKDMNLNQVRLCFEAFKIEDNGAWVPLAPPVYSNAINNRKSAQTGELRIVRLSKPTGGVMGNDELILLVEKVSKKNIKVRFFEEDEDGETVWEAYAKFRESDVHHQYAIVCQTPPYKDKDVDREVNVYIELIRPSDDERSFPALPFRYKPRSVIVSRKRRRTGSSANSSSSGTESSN

[5] = target: T5, GST-Aq-NF-kB (Amphimedon queenslandica, UniProt A9Y5G7 2-389)
T5 sequence: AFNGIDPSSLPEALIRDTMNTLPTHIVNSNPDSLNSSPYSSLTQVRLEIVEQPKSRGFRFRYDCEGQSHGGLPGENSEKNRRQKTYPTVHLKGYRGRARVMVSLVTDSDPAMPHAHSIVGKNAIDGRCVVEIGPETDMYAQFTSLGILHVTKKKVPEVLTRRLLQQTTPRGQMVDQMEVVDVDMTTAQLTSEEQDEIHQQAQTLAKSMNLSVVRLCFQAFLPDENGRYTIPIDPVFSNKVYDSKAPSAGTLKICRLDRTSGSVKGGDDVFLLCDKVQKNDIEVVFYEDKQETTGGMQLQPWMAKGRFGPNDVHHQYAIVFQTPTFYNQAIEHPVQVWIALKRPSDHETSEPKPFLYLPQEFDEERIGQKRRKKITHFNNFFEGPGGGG

Row | Sequence | binding signal [1] [z-score] | binding signal [2] [z-score] | binding signal [3] [z-score] | binding signal [4] [z-score] | binding signal [5] [z-score]
1 | CCGATTAACATCAGAACTTCCCATGATGTTAATCGGGTCTTGATTCGCTTGACGCTGCTG | 2.63 | 2.58 | 1.5 | 3.3 | 2.91
2 | CCGATTAACATCAGGGAAATTCATGATGTTAATCGGGTCTTGATTCGCTTGACGCTGCTG | 4.54 | 6.28 | 4.15 | 2.26 | 5.94
3 | CCGATTAACATCAGGGAACTACATGATGTTAATCGGGTCTTGATTCGCTTGACGCTGCTG | 1.52 | 1.1 | 1.62 | 8.31 | 2.44
4 | CCGATTAACATCAAATTCCCAAATGATGTTAATCGGGTCTTGATTCGCTTGACGCTGCTG | 1.72 | 3.62 | 2.55 | 4.57 | 2.31
5 | CCGATTAACATCACGGCTTTCCCTGATGTTAATCGGGTCTTGATTCGCTTGACGCTGCTG | 2.31 | 3.5 | 2.32 | 2.21 | 3.7
6 | CCGATTAACATCATGCGGGAAAATGATGTTAATCGGGTCTTGATTCGCTTGACGCTGCTG | 2.22 | 3.71 | 4.47 | 1.22 | 2.76
7 | CCGATTAACATCAGGGGATAAAATGATGTTAATCGGGTCTTGATTCGCTTGACGCTGCTG | 4.6 | 5.11 | 7.5 | 3.31 | 4.05
8 | CCGATTAACATCAGAATTACCCATGATGTTAATCGGGTCTTGATTCGCTTGACGCTGCTG | 3.09 | 3.82 | 2.12 | 1.97 | 3.58
9 | CCGATTAACATCAGGAAGTTCCCTGATGTTAATCGGGTCTTGATTCGCTTGACGCTGCTG | 4.78 | 5.36 | 2.57 | 4.82 | 7.74
10 | CCGATTAACATCAGAAATTCCCATGATGTTAATCGGGTCTTGATTCGCTTGACGCTGCTG | 4.5 | 6.44 | 4.07 | 5.05 | 4.99
11 | CCGATTAACATCAAGTTTACCCCTGATGTTAATCGGGTCTTGATTCGCTTGACGCTGCTG | 3.21 | 2.2 | 6.61 | 2.4 | 2.91
12 | CCGATTAACATCACATATACCCCTGATGTTAATCGGGTCTTGATTCGCTTGACGCTGCTG | 3.26 | 1.78 | 4.3 | 1.34 | 2.28
13 | CCGATTAACATCAGGAAACACCCTGATGTTAATCGGGTCTTGATTCGCTTGACGCTGCTG | 3.05 | 2.79 | 1.1 | 4.19 | 6.01
14 | CCGATTAACATCAAAAGACCCCCTGATGTTAATCGGGTCTTGATTCGCTTGACGCTGCTG | 6.38 | 5.12 | 3.12 | 8.16 | 6.25
15 | CCGATTAACATCAGGGATTCCCATGATGTTAATCGGGTCTTGATTCGCTTGACGCTGCTG | 4.88 | 4.61 | 2.91 | 10 | 6.04
16 | CCGATTAACATCAGGGATTTTCATGATGTTAATCGGGTCTTGATTCGCTTGACGCTGCTG | 5.23 | 4.83 | 1.61 | 6.05 | 5.16
17 | CCGATTAACATCAATCACCCCCATGATGTTAATCGGGTCTTGATTCGCTTGACGCTGCTG | 4.03 | 2.63 | 4.35 | 1.86 | 3.32
18 | CCGATTAACATCAGGGAGATTTATGATGTTAATCGGGTCTTGATTCGCTTGACGCTGCTG | 3.69 | 5.42 | 2.8 | 1.71 | 5.99
19 | CCGATTAACATCAGGGGGTGTAATGATGTTAATCGGGTCTTGATTCGCTTGACGCTGCTG | 3.57 | 3.16 | 3.87 | 3.25 | 3.21
20 | CCGATTAACATCACGAAAATCCCTGATGTTAATCGGGTCTTGATTCGCTTGACGCTGCTG | 4.71 | 4.39 | 1.55 | 6.19 | 4.64
21 | CCGATTAACATCAGGGAATACCATGATGTTAATCGGGTCTTGATTCGCTTGACGCTGCTG | 3.14 | 2.92 | 2.08 | 6.8 | 4.48
22 | CCGATTAACATCAACCCCCGGCTTGATGTTAATCGGGTCTTGATTCGCTTGACGCTGCTG | 4.17 | 2.37 | 2.79 | 4.35 | 2.51
23 | CCGATTAACATCACGGGAATGCCTGATGTTAATCGGGTCTTGATTCGCTTGACGCTGCTG | 1.93 | 2.46 | 1.56 | 3.11 | 3.8
24 | CCGATTAACATCAGGGGGTATACTGATGTTAATCGGGTCTTGATTCGCTTGACGCTGCTG | 5.81 | 3.11 | 4.82 | 6.38 | 4.14
25 | CCGATTAACATCAGTAATTCCCATGATGTTAATCGGGTCTTGATTCGCTTGACGCTGCTG | 4.02 | 4.3 | 5.42 | 7.23 | 4.24
26 | CCGATTAACATCATAAAATCCCATGATGTTAATCGGGTCTTGATTCGCTTGACGCTGCTG | 2.43 | 2.92 | 1.47 | 6.55 | 3.1
27 | CCGATTAACATCAACAGGGAAAATGATGTTAATCGGGTCTTGATTCGCTTGACGCTGCTG | 3.23 | 4.25 | 2.91 | 1.32 | 3.33

— publication PMC5700166
